Laboratory results: the supplement of paper PMC3724861
This excerpt belongs to a sample that is enriched for hits. How many sequences the whole screen found active is unknown.

Tested on: T1, Caupolican (Caup) homeodomain DNA-binding domain
T1 sequence: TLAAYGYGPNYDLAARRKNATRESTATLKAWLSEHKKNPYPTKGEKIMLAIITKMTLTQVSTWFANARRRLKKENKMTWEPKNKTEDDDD
Assay: PBM E-score (8-mer, recovered from the published 9-mer minima) (E-score (dimensionless, -0.5 to 0.5)); Drosophila protein; higher = stronger relative binding preference, active = 0.31 or more
Experimental: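 Protein binding microarray (PBM): in vitro transcribed/translated Caupolican (Caup) homeodomain DNA-binding domain (residues 214-303) applied at 100 nM to a universal 8-mer PBM array (Agilent AMADID 015681). The 8-mer enrichment score (E-score, range -0.5 to 0.5) was computed, and each 9-mer score is the minimum E-score of its two constituent 8-mers. The E-score is the same for a 9-mer and its reverse complement; 0.31 is the stated binding threshold.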

Row | Sequence | PBM E-score
1 | GCCATAAC | 0.0397 (inactive)
2 | CGCAGCCG | -0.267 (inactive)
3 | ATGTCACA | 0.39 (active)
4 | GAGCAGAC | -0.0808 (inactive)
5 | GAGACACC | -0.0907 (inactive)
6 | AATCGTGC | 0.105 (inactive)
7 | CTTGTCAC | 0.322 (active)
8 | AGTACTAT | 0.165 (inactive)
9 | GGAGCCGA | -0.213 (inactive)
10 | AGGCCCTG | -0.09 (inactive)
11 | GAGCGGCA | -0.199 (inactive)
12 | GCCCAGCC | -0.262 (inactive)
13 | GGACATCA | 0.234 (inactive)
14 | AAACACGT | 0.312 (active)
15 | AGTGCGGG | -0.187 (inactive)
16 | ACAACAAT | 0.347 (active)
17 | GGCTATAC | -0.0714 (inactive)
18 | ATGTTTGG | 0.229 (inactive)
19 | CGTTGTAG | 0.154 (inactive)
20 | GTTCAACA | 0.198 (inactive)
21 | CTACAAGC | 0.29 (inactive)
22 | CGTTATAC | 0.0592 (inactive)
23 | CACACGAC | 0.0592 (inactive)
24 | GCTACACA | 0.185 (inactive)
25 | AGGTGTAA | 0.2 (inactive)

Row | Sequence | PBM E-score
26 | CGCTAATC | -0.0282 (inactive)
27 | AACAAGGT | 0.293 (inactive)
28 | TGAGGCAA | -0.0847 (inactive)
29 | ATTGCCAG | -0.0611 (inactive)
30 | GTTGTAAA | 0.279 (inactive)
31 | AGCATGGA | 0.0568 (inactive)
32 | AAACACTA | 0.193 (inactive)
33 | ATCAGTCC | -0.143 (inactive)
34 | AACGTACC | 0.0531 (inactive)
35 | GACCGAGA | -0.103 (inactive)
36 | CACATGTA | 0.42 (active)
37 | CTGTCGAC | 0.0515 (inactive)
38 | CGACCTCC | -0.138 (inactive)
39 | GGCTAGGA | -0.114 (inactive)
40 | GATGCCCA | -0.0463 (inactive)
41 | ATCAACAG | 0.109 (inactive)
42 | AAAAAAGA | -0.0444 (inactive)
43 | AAACATAT | 0.325 (active)
44 | CGCATGGA | -0.0924 (inactive)
45 | GATGACAA | 0.308 (inactive)
46 | ACAACAGT | 0.205 (inactive)
47 | ATCATAAC | 0.156 (inactive)
48 | ACGACAAA | 0.194 (inactive)
49 | TATTGAAA | 0.117 (inactive)
50 | GCTCGTGA | -0.064 (inactive)

Row | Sequence | PBM E-score
51 | ATTGTTTA | 0.186 (inactive)
52 | CCCGATCC | -0.127 (inactive)
53 | ACATGACT | 0.374 (active)
54 | CTTGGTAA | 0.0467 (inactive)
55 | GTCGTTCA | 0.0698 (inactive)
56 | ATCATGTA | ≥ 0.435 (active)
57 | GCTGGTAC | 0.0272 (inactive)
58 | AACGACAA | 0.241 (inactive)
59 | AACATGCA | 0.392 (active)
60 | AAAACACT | 0.0862 (inactive)
61 | AGTTGTTC | 0.261 (inactive)
62 | AGAACAGG | 0.139 (inactive)
63 | CCCTTGTA | 0.337 (active)
64 | TGATAACA | 0.322 (active)
65 | GATGTAAA | 0.305 (inactive)
66 | GGTTGTTA | 0.324 (active)
67 | CGTAAATC | -0.00723 (inactive)
68 | TCACACAA | 0.193 (inactive)
69 | AGCAACGA | 0.0654 (inactive)
70 | GAACACCA | 0.195 (inactive)
71 | AAACAACA | 0.363 (active)
72 | CTCACCCC | -0.125 (inactive)
73 | AAGTCGTG | 0.0196 (inactive)
74 | ACGACAAC | 0.339 (active)
75 | ATGATGAA | 0.158 (inactive)

Row | Sequence | PBM E-score
76 | GCATGCAA | 0.0861 (inactive)
77 | AACACACG | 0.248 (inactive)
78 | GCTGTTAA | 0.0966 (inactive)
79 | ACTTGTTA | 0.368 (active)
80 | GTAACAGA | 0.211 (inactive)
81 | AGATGACA | 0.227 (inactive)
82 | GTAACAAC | 0.341 (active)
83 | AGATGTAG | 0.244 (inactive)
84 | AGTTTTCC | -0.0223 (inactive)
85 | AGCCAGGG | -0.276 (inactive)
86 | ATGTTATA | 0.381 (active)
87 | ACTCGCAC | -0.119 (inactive)
88 | TAATGTCA | 0.258 (inactive)
89 | ATGTACCG | 0.287 (inactive)
90 | CACAAGTA | 0.205 (inactive)
91 | ACACATAA | 0.291 (inactive)
92 | AGCATGCC | -0.0456 (inactive)
93 | AAGTGGCT | -0.132 (inactive)
94 | ACAAGCAG | 0.229 (inactive)
95 | CTAGGAGC | -0.193 (inactive)
96 | GACCTCAA | 0.0301 (inactive)
97 | AAGACTGC | -0.0769 (inactive)
98 | CACATGAG | 0.0472 (inactive)
99 | TATGTCCA | 0.214 (inactive)
100 | GCGCTGCC | -0.257 (inactive)

Row | Sequence | PBM E-score
101 | ATTGGGCG | -0.135 (inactive)
102 | CCCCTTGA | -0.156 (inactive)
103 | AGCACATC | 0.0585 (inactive)
104 | GACAAGGC | 0.205 (inactive)
105 | AACAAACC | 0.161 (inactive)
106 | TGACTGAA | -0.0626 (inactive)
107 | AATACATA | 0.362 (active)
108 | TATACATA | 0.326 (active)
109 | ACATACAA | 0.386 (active)
110 | GGGATTCA | -0.0518 (inactive)
111 | TGTCAACA | ≥ 0.324 (active)
112 | ATTGTTCG | 0.213 (inactive)
113 | ATACATTC | ≥ 0.314 (active)
114 | CGTACTGC | -0.0592 (inactive)
115 | CCTTGTCA | 0.342 (active)
116 | AAACTTGG | -0.0323 (inactive)
117 | AAGGTTAG | -0.0357 (inactive)
118 | AGTACACA | 0.342 (active)
119 | CGTGTCAG | 0.276 (inactive)
120 | AAGTGTAC | 0.304 (inactive)
121 | TATTCTCA | 0.0911 (inactive)
122 | GCCATGGC | -0.246 (inactive)
123 | ATTGTTAA | 0.21 (inactive)
124 | GTTGTATA | 0.347 (active)
125 | GCACATGC | -0.0345 (inactive)

Row | Sequence | PBM E-score
126 | AATATTGC | 0.153 (inactive)
127 | ACGTGTAT | 0.353 (active)
128 | TACTGCAA | 0.125 (inactive)
129 | GAGTGTAA | 0.11 (inactive)
130 | ATGGTACA | 0.32 (active)
131 | CCACAACA | 0.142 (inactive)
132 | GAATTATA | 0.109 (inactive)
133 | CATGTCGA | 0.412 (active)
134 | ACATGGAA | 0.296 (inactive)
135 | ATTTACAC | 0.259 (inactive)
136 | ACACGTCT | 0.203 (inactive)
137 | AGAGGTAC | 0.0429 (inactive)
138 | ACAAGGTG | 0.255 (inactive)
139 | AGCAGTCG | -0.15 (inactive)
140 | GTGTAAAC | 0.293 (inactive)
141 | CCAATCAA | 0.0187 (inactive)
142 | AACACGAG | 0.266 (inactive)
143 | GACCGTTA | 0.0165 (inactive)
144 | TCACATGA | 0.182 (inactive)
145 | GATTGTAA | 0.205 (inactive)
146 | ATGAACAC | 0.332 (active)
147 | AGATGTAT | 0.29 (inactive)
148 | AATACATG | 0.424 (active)
149 | GTCATTTA | 0.184 (inactive)
150 | GCGTACAC | 0.217 (inactive)
